Assay results reported in PubChem BioAssay (NCATS).
Inconclusive results are not listed. Entries that show only a call come without a potency. Activity calls are given as the source filed them. Calls come from the whole dose curve; as a rule, active = well fitted inhibition curve with a large enough effect; inconclusive = small, poorly fitted or top-dose-only effect; inactive = flat fitted curve, though single readings scatter.

Biological target: Aldehyde dehydrogenase, mitochondrial (Homo sapiens) (UniProt P05091)
Test: qHTS for Inhibitors of the Aldehyde Dehydrogenase Family (ALDH2) Primary screen (AID 2061308); note: nearly all actives have a fitted effect of over 55% in size
Settings: ALDH2 enzyme inhibition qHTS, 1536-well; series mostly up to 56 µM

SMILES | Potency
Cc1ccc(NS(=O)(=O)c2ccc3c(c2)n(C)c(=O)n3C)cc1C | inactive
CC(C)(C)OC(=O)N[C@@H](Cc1ccc(O[S+](=O)([O-])c2cccc3cnccc23)cc1)C(=O)Nc1ccc(-c2ccccc2)cc1 | inactive
CCCCNc1nc(C)nc2c1nc(-c1ccccc1)n2C1CCN(Cc2ccccc2)C1 (stereo not given) | inactive
C=Cc1ccc(C(=O)N2CCCC(CCC(=O)N3CCN(c4ccccn4)CC3)C2)cc1 (stereo not given) | inactive
COc1cc(-c2ccc3ncnc(N(C)Cc4csc(C)n4)c3c2)cc(OC)c1OC | inactive
O=C(Nc1ccc2c(c1)OCCO2)Nc1nnc(-c2ccncc2)s1 | inactive
COc1ccccc1OC1=NS(=O)(=O)c2ccccc21 | inactive
COc1cc(O)c(C(CC(=O)N2CCCC(C(=O)N3CCCCC3)C2)c2ccc3c(c2)OCO3)c(OC)c1 (stereo not given) | inactive
CC(C)=CCC[C@](C)(O[C@@H]1O[C@H](CO[C@@H]2O[C@@H](CO)[C@H](O)[C@H]2O)[C@@H](O)[C@H](O)[C@H]1O)[C@H]1CC[C@]2(C)[C@@H]1[C@H](O)C[C@@H]1[C@@]3(C)CC[C@H](O[C@@H]4O[C@H](CO)[C@@H](O)[C@H](O)[C@H]4O[C@@H]4O[C@H](CO)[C@@H](O)[C@H](O)[C@H]4O)C(C)(C)[C@@H]3CC[C@]12C | inactive
Cc1noc(C)c1-c1ccc2ncnc(NCc3cccc(-c4ccccc4)c3)c2c1 | inactive
Brc1cnc2nc(SCc3ccccc3)[nH]c2c1 | inactive
FC(F)(F)c1cccc(N2CCN(C(=S)Nc3ccncc3)CC2)c1 | inactive
c1ccc2c(Nc3nnc(-c4ccncc4)s3)cccc2c1 | inactive
Cc1cc(C)nc(NC(=S)N2CCN(c3cc(C(F)(F)F)nc(C)n3)CC2)c1 | inactive
Cc1cc(C)nc(NC(=S)N2CCN(c3ccc(C(F)(F)F)cc3C(F)(F)F)CC2)c1 | inactive
Fc1cccc(CNc2ncnc3ccc(-c4ccc5c(c4)OCO5)cc23)c1 | inactive
O=C(NCc1cccnc1)C1CCN(S(=O)(=O)c2cccs2)CC1 | inactive
Cc1ccc(S(=O)(=O)Nc2ccccc2C(=O)Nc2nc(-c3ccccc3)c(Br)s2)cc1 | inactive
CCCCNc1nc(C)nc2c1nc(C)n2CCC | inactive
Cc1cc(-c2nnc3n2CCCCC3)c(C)n1-c1cccc(Cl)c1 | inactive

SMILES | Potency
CCOC(=O)Nc1sc2c(c1C(N)=O)CCCC2 | inactive
Cc1cc2c(s1)c1cnn(Cc3ccccc3F)c(=O)c1n2C | inactive
Cc1cccc(-c2ccc3ncnc(NCc4cccnc4)c3c2)c1 | inactive
COc1ccc2nc(-c3cccc(F)c3)sc2c1 | inactive
CCCn1c(C)nc2c(N3CCCN(Cc4ccccc4)CC3)nc(C)nc21 | inactive
O=C(OCC#CCSc1nnc(-c2cccc3ccccc23)o1)c1ccc(SC(F)(F)F)cc1 | inactive
Cc1ccc(NS(=O)(=O)c2ccc3c(c2)CCC(=O)N3C)cc1Cl | inactive
Cc1ccc(C(=O)Nc2nnc(-c3ccco3)o2)cc1 | inactive
COc1cccc(C2c3c(ncn(-c4ccccc4C)c3=N)Oc3ccc4ccccc4c32)c1 (stereo not given) | inactive
c1nc(N2CCOCC2)c2cc(-c3ccc4c(c3)OCO4)ccc2n1 | inactive
O=C(Cc1nnc(CNC(=O)c2ccccc2)o1)Nc1cc(C(F)(F)F)ccc1Cl | inactive
CC(=O)Nc1sc2c(c1C(O)c1nc3ccccc3s1)CCN(C(C)C)C2 (stereo not given) | inactive
c1nc(NCCc2cnc[nH]2)c2cc(-c3ccoc3)ccc2n1 | inactive
COc1cccc(-c2nnc3n2N=C(c2cc(OC)ccc2OC)CS3)c1 | inactive
COc1ccc(C2Nc3ccccc3C(=O)N2Cc2ccc3c(c2)OCO3)cc1COc1c(C)cc(NC(C)=O)cc1C (stereo not given) | inactive
Cc1cccc(S(=O)(=O)Nc2cnccc2C(=O)Nc2nc(-c3ccccc3)cs2)c1 | inactive
N#Cc1ccccc1Nc1ncc(-c2cccc3ccccc23)o1 | inactive
COc1cc(-c2ccc3ncnc(NCCc4cnc[nH]4)c3c2)cc(OC)c1OC | inactive
COc1cc(-c2ccc3ncnc(NCC4CCCO4)c3c2)cc(OC)c1OC (stereo not given) | inactive
COc1ccc(C2=Nn3c(nnc3-c3ccccc3O)SC2)c(OC)c1 | inactive
